This note sets out measurements from PubChem BioAssay (NCI).

The panel holds about 79,000 compounds, 15% with a hit somewhere; the sample as a whole holds those more often. A number with no mark means an inactive call. Activity calls are given as the source filed them. Cut-off read from the data, not from the text of the source: active = growth inhibition above about 70%; inactive = the rest.

The nature of test [1]: NCI Yeast Anticancer Drug Screen. Data for the rad50 strain (AID 155).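 Note: 0% = growth of vehicle-only cultures of the same strain.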 To be noted: S. cerevisiae rad50 strain growth inhibition, active compounds read high. In a few lines:
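Vehicle-treated cultures provide the reference for the growth inhibition reported for compound-exposed, repair-deficient yeast.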

A short description of test [2]: NCI Yeast Anticancer Drug Screen. Data for the mec2-1 strain (AID 157). To be noted: S. cerevisiae mec2-1 strain, active compounds read high. The essentials: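 Readout is yeast growth inhibition, normalised to vehicle-treated controls, in the mec2-1 strain exposed to compound.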
A short description of test [3]: NCI Yeast Anticancer Drug Screen. Data for the sgs1 mgt1 strain (AID 161).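 Note: 0% = growth of cultures given vehicle only.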 The following applies: S. cerevisiae sgs1 mgt1 strain, active compounds read high. The essentials: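 Growth of a repair-deficient yeast mutant was monitored after compound treatment and expressed as inhibition relative to vehicle-treated cultures.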
A short description of test [4]: NCI Yeast Anticancer Drug Screen. Data for the cln2 rad14 strain (AID 165).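 Note: 0% = growth equal to vehicle treated cultures.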 The following applies: S. cerevisiae cln2 rad14 strain, active compounds read high. In a few lines:
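Relative to vehicle controls, growth inhibition of compound-treated cln2 rad14 yeast was recorded.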

Test [5] in a line: NCI Yeast Anticancer Drug Screen. Data for the bub3 strain (AID 167). To be noted: S. cerevisiae bub3 mutant strain, active compounds read high. The essentials:
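Mutant yeast screening strain plus compound; vehicle-treated cultures serve as the 0% inhibition reference.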

A short description of test [6]: NCI Yeast Anticancer Drug Screen. Data for the mlh1 rad18 strain (AID 175). To be noted: S. cerevisiae mlh1 rad18 strain growth inhibition, active compounds read high. In a few lines:
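Test agents were incubated with a yeast strain of defined genotype (DNA damage repair defect). Inhibition of growth was derived by comparison with vehicle-exposed cultures.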

The mark [7] stands for this setting: at 5.0 µM (retest, dose inferred, filed as 0.5).
The mark [8] stands for this setting: at 50.0 µM (retest, dose inferred, filed as 5.0).

As to `CCCCCCCCCCCCCCCCOC(=O)C[n+]1ccc(C(N)=O)cc1`, the growth inhibition was -2% in test [1] (setting [7]); 97% (active) in test [1] (setting [8]); 98% (active) in test [1] (at 50.0 µM); -8% in test [2] (setting [7]); 99% (active) in test [2] (setting [8]); 98.1% (active) in test [2] (at 50.0 µM). Further, the growth inhibition was 21% in test [3] (setting [7]); 94% (active) in test [3] (setting [8]); 98.9% (active) in test [3] (at 50.0 µM); 0% in test [4] (setting [7]); 72% (active) in test [4] (setting [8]); 69.3% in test [4] (at 50.0 µM). Also, the growth inhibition was -3% in test [5] (setting [7]); 97% (active) in test [5] (setting [8]); 93% (active) in test [5] (at 50.0 µM); 32% in test [6] (setting [7]); 96% (active) in test [6] (setting [8]); 98.2% (active) in test [6] (at 50.0 µM).

As for `CC(=O)OC[C@@]1(C)[C@@H]2CC[C@]3(C)[C@H](C(=O)C=C4[C@@H]5CC(C)(C)CC[C@]5(C(=O)O)CC[C@]43C)[C@@]2(C)CC[C@@H]1OC(C)=O`, the growth inhibition was 23% in test [1] (setting [7]); 84% (active) in test [1] (setting [8]); 43.1% in test [1] (at 50.0 µM); 23% in test [2] (setting [7]); 88% (active) in test [2] (setting [8]); 94.2% (active) in test [2] (at 50.0 µM). Also, the growth inhibition was 28% in test [3] (setting [7]); 88% (active) in test [3] (setting [8]); 92.8% (active) in test [3] (at 50.0 µM); 39% in test [4] (setting [7]); 93% (active) in test [4] (setting [8]); 95.7% (active) in test [4] (at 50.0 µM). The growth inhibition in test [5] (setting [7]) was 9%; in test [5] (setting [8]), 91% (active); in test [5] (at 50.0 µM) it was 92.7% (active); in test [6] (setting [7]) it was 29%; in test [6] (setting [8]) it was 88% (active); in test [6] (at 50.0 µM), 95.6% (active).

As to `OC/C(=C\c1ccccc1Br)c1ccccc1Br`, the growth inhibition in test [1] (setting [7]) was 2%; in test [1] (setting [8]) it was 99% (active); in test [1] (at 50.0 µM) it was 99% (active); in test [2] (setting [7]), 7%; in test [2] (setting [8]) it was 100% (active); in test [2] (at 50.0 µM), 99.1% (active). Besides, the growth inhibition is 6% in test [3] (setting [7]); 66% in test [3] (setting [8]); 99.2% (active) in test [3] (at 50.0 µM); 0% in test [4] (setting [7]); 100% (active) in test [4] (setting [8]); 97.5% (active) in test [4] (at 50.0 µM). Further, the growth inhibition in test [5] (setting [7]) is 10%; in test [5] (setting [8]), 99% (active); in test [5] (at 50.0 µM), 99% (active); in test [6] (setting [7]), -10%; in test [6] (setting [8]) it was 99% (active); in test [6] (at 50.0 µM), 99% (active).

`C=C(C)COc1cc(NC(=S)OC(C)C)ccc1Cl`: the growth inhibition in test [1] (setting [7]) was 16%; in test [1] (setting [8]) it was 90% (active); in test [1] (at 50.0 µM), 51.8%; in test [2] (setting [7]) it was 16%; in test [2] (setting [8]), 93% (active); in test [2] (at 50.0 µM), 83.8% (active). Also, the growth inhibition in test [3] (setting [7]) is 8%; in test [3] (setting [8]) it was 88% (active); in test [3] (at 50.0 µM) it was 90.1% (active); in test [4] (setting [7]) it was 6%; in test [4] (setting [8]) it was 86% (active); in test [4] (at 50.0 µM) it was 88.2% (active). Moreover, the growth inhibition in test [5] (setting [7]) was 20%; in test [5] (setting [8]), 93% (active); in test [5] (at 50.0 µM), 88.3% (active); in test [6] (setting [7]), 12%; in test [6] (setting [8]), 92% (active); in test [6] (at 50.0 µM), 83.6% (active).

With `CSc1nc(C)cc(SCc2ccc(Cl)cc2Cl)n1`, the growth inhibition in test [1] (setting [7]) was -3%; in test [1] (setting [8]), 4%; in test [1] (at 50.0 µM) it was -20.9%; in test [2] (setting [7]) it was -3%; in test [2] (setting [8]), -7%; in test [2] (at 50.0 µM), -20.6%. Also, the growth inhibition is -2% in test [3] (setting [7]); 8% in test [3] (setting [8]); -0.95% in test [3] (at 50.0 µM); 2% in test [4] (setting [7]); -1% in test [4] (setting [8]); -36.7% in test [4] (at 50.0 µM). In addition, the growth inhibition in test [5] (setting [7]) was 2%; in test [5] (setting [8]) it was 18%; in test [5] (at 50.0 µM) it was 75% (active); in test [6] (setting [7]), -2%; in test [6] (setting [8]), 21%; in test [6] (at 50.0 µM), -25.4%.

`S=C1NCCNC(=S)SS1`: the growth inhibition in test [1] (setting [7]) is 40%; in test [1] (setting [8]) it was 97% (active); in test [1] (at 50.0 µM), 93% (active); in test [2] (setting [7]), 8%; in test [2] (setting [8]), 99% (active); in test [2] (at 50.0 µM), 77.6% (active). The growth inhibition in test [3] (setting [7]) is 15%; in test [3] (setting [8]), 97% (active); in test [3] (at 50.0 µM), 48.5%; in test [4] (setting [7]), 7%; in test [4] (setting [8]), 98% (active); in test [4] (at 50.0 µM), 20.2%. In addition, the growth inhibition in test [5] (setting [7]) was 10%; in test [5] (setting [8]) it was 99% (active); in test [5] (at 50.0 µM), 98.8% (active); in test [6] (setting [7]), 14%; in test [6] (setting [8]) it was 99% (active); in test [6] (at 50.0 µM) it was 44.5%.

In the case of `O=C1c2ccc3c4ccccc4n(Cc4ccccc4)c3c2C(=O)N1c1ccccc1`, the growth inhibition in test [1] (setting [7]) was 87% (active); in test [1] (setting [8]), 87% (active); in test [1] (at 50.0 µM) it was 92% (active); in test [2] (setting [7]), 62%; in test [2] (setting [8]) it was 62%; in test [2] (at 50.0 µM) it was 93.4% (active). Besides, the growth inhibition in test [3] (setting [7]) is 39%; in test [3] (setting [8]), 39%; in test [3] (at 50.0 µM) it was 92.5% (active); in test [4] (setting [7]), 75% (active); in test [4] (setting [8]), 75% (active); in test [4] (at 50.0 µM), 92.2% (active). Further, the growth inhibition in test [5] (setting [7]) was 80% (active); in test [5] (setting [8]) it was 80% (active); in test [5] (at 50.0 µM), 91.5% (active); in test [6] (setting [7]), 47%; in test [6] (setting [8]), 47%; in test [6] (at 50.0 µM), 91.3% (active).

With `CC[N](CC)[Ge]([CH2]C)[CH2]C.CC[N](CC)[Ge]([CH2]C)[CH2]C`, the growth inhibition in test [1] (setting [7]) was 34%; in test [1] (setting [8]) it was 98% (active); in test [1] (at 50.0 µM), 57%; in test [2] (setting [7]), 21%; in test [2] (setting [8]) it was 98% (active); in test [2] (at 50.0 µM) it was 76.9% (active). Besides, the growth inhibition in test [3] (setting [7]) was 56%; in test [3] (setting [8]), 99% (active); in test [3] (at 50.0 µM) it was 56.4%; in test [4] (setting [7]), 48%; in test [4] (setting [8]), 98% (active); in test [4] (at 50.0 µM) it was 37.1%. For the same compound, the growth inhibition in test [5] (setting [7]) is 59%; in test [5] (setting [8]), 99% (active); in test [5] (at 50.0 µM), 75% (active); in test [6] (setting [7]), 27%; in test [6] (setting [8]), 97% (active); in test [6] (at 50.0 µM), 77.7% (active).

On to `CCCCCCCCCCCC(O)CN1CCOCC1` (configuration not stated), for which the growth inhibition in test [1] (setting [7]) is 49%; in test [1] (setting [8]) it was 1%; in test [1] (at 50.0 µM), 98.4% (active); in test [2] (setting [7]) it was 46%; in test [2] (setting [8]) it was 9%; in test [2] (at 50.0 µM) it was 97.5% (active). The growth inhibition in test [3] (setting [7]) was 49%; in test [3] (setting [8]) it was -2%; in test [3] (at 50.0 µM) it was 43.8%; in test [4] (setting [7]) it was 46%; in test [4] (setting [8]), 8%; in test [4] (at 50.0 µM) it was 91.5% (active). The growth inhibition in test [5] (setting [7]) was 57%; in test [5] (setting [8]), 31%; in test [5] (at 50.0 µM) it was 98.8% (active); in test [6] (setting [7]), 43%; in test [6] (setting [8]), 4%; in test [6] (at 50.0 µM), 94% (active).
